High-throughput results: PubChem BioAssay, National Center for Advancing Translational Sciences (NCATS)
Hits are enriched below; roughly 3.8% of the tested compounds scored in any of these assays.
TGFb SMAD3 inh = qHTS for Inhibitors of TGF-b; Potency, µM (top dose mostly 46.1 µM), inactives show at the highest dose activity, negative = inhibition, most hits filed as inhibitors; HepG2 CAGA-GFP TGF-b/SMAD3 reporter, GFP fluorescence, 18 h; TGF-beta stimulated, 500 pg/mL final; actives 1.2% (n = 410,000); AID 588855, 2011; also: % is scaled to controls: 0 for no effect and ±100 for the full control effect; nearly all actives have a fitted effect of over 65% in size
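HEPG2 CAGA-GFP, 1000 cells/well; 2 h settle, 37 C; cpd via pin tool; TGF-b 500 pg/mL final; 18 h, 37 C; GFP imaging ex488/em500-530; %Activity normalised to -TGF-b and +DMSO controls; CRC fit, curve class.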
ATXN2 expr inh = Primary qHTS for Inhibitors of ATXN expression; AID 1745845, 2022; HEK-293 ATXN2-luciferase reporter, luminescence, 24 h; actives 0.72% (n = 360,000); Potency, µM (highest dose often 57 µM), without a hit: top-dose activity change, negative = inhibition, usual class: inhibitors; also: % is scaled to controls: 0 for no effect and ±100 for the full control effect; nearly all actives have a fitted effect of over 55% in size
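qHTS (up to 57 uM final) was run with 24 h compound exposure of reporter cells at 37 °C. Each well was multiplexed: SteadyGlo luminescence measured ATXN2-luciferase expression after a fluorogenic Gly-Phe-AFC viability readout (25 uM final).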
ATXN viability = Viability Counterscreen for Primary qHTS for Inhibitors of ATXN expression. AID 651635, 2014. S2 cells (HEK-293 line with an ATXN2-luciferase reporter) viability, CellTiter-Fluor protease fluorescence, 24 h. actives 0.49% (n = 400,000). Potency, µM (series often up to 56.7 µM), usual class: cytotoxic; also: nearly all actives have a fitted effect of over 40% in size
HepG2 viability = qHTS for Inhibitors of TGF-b: Cytotox Counterscreen. HepG2 CAGA-GFP viability, ATP luminescence, 18 h. Potency, µM (top dose mostly 46.1 µM), for the others: at the highest dose activity change, negative = cytotoxicity, hits mostly cytotoxic. actives 0.76% (n = 410,000)
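HepG2 CAGA-GFP cells (1000/well, DMEM with 1% FBS) received compound, then TGF-beta at 500 pg/mL final, and were incubated 18 hours at 37 degrees C. Viability was read by CellTiter-Glo luminescence. Media-only wells were set as complete cell-killing and DMSO as no toxicity.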
Nrf2 inh = Nrf2 qHTS screen for inhibitors | actives 2.1% (n = 360,000) | A549 ARE-Fluc reporter, luciferase luminescence, 18-24 h | Potency, µM (series often up to 46 µM), inactives show at the highest dose activity change, negative = inhibition, most hits filed as inhibitors; also: % is scaled to controls: 0 for no effect and ±100 for the full control effect; nearly all actives have a fitted effect of over 60% in size
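Nrf2 function is reported as luminescence of an ARE-controlled luciferase in A549 cells. Compounds were tested at several concentrations, and a CellTiter-Fluor read on the same wells flagged cytotoxicity.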
A549 tox = Nrf2 qHTS screen for inhibitors: counterscreen for cytotoxicity; AID 504648, 2011; Potency, µM (top dose mostly 46 µM), without a hit: at the top dose activity change, negative = cytotoxicity, most hits filed as inhibitors; actives 0.16% (n = 390,000); A549 ARE-Fluc cells, CellTiter-Fluor viability, 18-24 h; also: % is scaled to controls: 0 for no effect and ±100 for the full control effect
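Cytotoxicity counterscreen: CellTiter-Fluor fluorescence was measured in A549 ARE_Fluc cells after 18-24 h of compound exposure in a concentration series. The subsequent BugLite luminescent read reports ARE-luciferase activity.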
Active calls of the source: *; i = inactive; ? = inconclusive; / = no result shown; ! = not confirmed by another sample. Calls follow the shape of the dose curve; as a rule, active = well fitted curve in the direction sought with a large enough effect; inconclusive = small, poorly fitted or top-dose-only effect, or another doubt; inactive = no such curve, though single readings can be large; an effect the other way counts as inactive or inconclusive. Potency is read from the fitted curve at half-maximal effect.

SMILES	TGFb SMAD3 inh	ATXN2 expr inh	ATXN viability	HepG2 viability	Nrf2 inh	A549 tox
CC1CCCCC1N(C)C1CCN(C(=O)CNC(=O)/C=C/c2cccc(Cl)c2)CC1 (stereo not drawn)	30.9%	/	i	9.0%	?	4.2%
O=[N+]([O-])c1ccc(Oc2ccc(S(=O)(=O)Nc3ccccc3)cc2)cc1	3.4%	-14.3%	i	-23.9%	18.4µM*	-2.3%
COc1cccc(Nc2nc(C(N)CC(C)C)cs2)n1 (stereo not drawn)	11.2µM*	-1.9%	?	-102.6%	/	/
Cc1ccc(-c2nnc(N3CCN(c4ccccn4)CC3)c3ccccc23)cc1	?	?	?	-46.8%	23.1µM*	?
C=CC[C@@H](CC(=O)N[C@H](CO)Cc1ccccc1)C(=O)N[C@H](COC(=O)[C@@H](CC=C)CC(=O)OC(C)(C)C)Cc1c[nH]c2ccccc12	?	?	?	-29.9%	20.6µM*	11.6µM*
CCC(=O)NC(c1ccc(Cl)cc1Cl)c1ccc2cccnc2c1O (stereo not drawn)	?	5.62µM*	i	-21.0%	?	-18.4%
COc1ccc(C(CCN2CCCCC2)c2c(OC)cc(OC)c3c(-c4ccccc4)cc(=O)oc23)cc1 (stereo not drawn)	?	?	22.4µM*	17.8µM*!	3.9%	-9.2%
O=S(=O)(Nc1ccc(OC(F)(F)F)cc1)c1ccc(N2CCCCS2(=O)=O)cc1	?	-26.6%	i	-3.1%	/	-6.7%
N#CC1=C(N)Oc2ccc3ccccc3c2C1c1cccnc1 (stereo not drawn)	-25.7%	/	/	-27.4%	?	-10.2%
COc1ccc(N2CCN(C(=O)Oc3ccc([N+](=O)[O-])cc3)CC2)cc1	/	-16.6%	i	/	/	/
CC(=O)c1cccc(-c2csc3ncnc(Sc4nnnn4C)c23)c1	6.31µM*	6.31µM*	7.94µM*	-88.9%	?	1.0%
O=S(=O)(c1ccccc1)N1CCN=C1SCc1cccc(Cl)c1	12.6µM*	-13.4%	i	-7.5%	-24.8%	15.0%
COc1ccccc1NC(=O)c1ccccc1NS(=O)(=O)c1cccs1	-20.7%	-16.0%	?	-29.3%	-20.8%	-6.0%
Cc1ccc(C)c(N2CCN(S(=O)(=O)c3ccc4[nH]c5c(c4c3)CCCC5)CC2)c1	12.6µM*	-13.7%	i	-6.8%	8.4%	-1.6%
COc1ccc(-c2cc(C(F)(F)F)nc(-n3cc(Cl)cn3)n2)cc1	1.2%	-19.5%	i	-6.6%	?	?
COc1ccc(-c2cncnc2N)cc1OC	2.2%	/	?	-8.8%	/	/
CC(C)C(=O)N1CCN(c2ccc(NC(=O)c3ccc4c(c3)OCCO4)cc2Cl)CC1	-17.9%	?	17.8µM*	-34.4%	/	?
O=C(Nc1cnn(Cc2ccc(Cl)cc2)c1)c1ccc([N+](=O)[O-])cc1	-3.0%	-32.4%	i	-10.7%	?	-3.3%
COc1ccc(S(=O)(=O)CCC(=O)NCCc2ccc(Cl)cc2)cc1	?	-9.3%	i	12.6µM*	-13.8%	9.3%
COc1ccc(Nc2cc(C(=O)NCCCN(C)C3CCCCC3)c3ccccc3n2)c(OC)c1	?	-36.5%	31.6µM*	-75.3%	-4.9%	-14.4%
CC(C)(C)c1ccccc1OCC(=O)NCc1ccccc1	-16.8%	/	i	-31.7%	-16.7%	7.2%
CC1CCN(c2nc3nonc3nc2Nc2ccc(F)cc2)CC1	?	-10.1%	i	1.7%	9.2µM*	?
C[C@@H]1[C@H](c2ccccc2)OCCS(=O)(=O)N1Cc1ccccc1Br	?	/	/	6.8%	/	/
Cc1csc2ncnc(N3CCN(S(=O)(=O)c4cccc(C(F)(F)F)c4)CC3)c12	?	-26.9%	i	-18.1%	5.17µM*	-21.0%
Cc1ccccc1C(=O)N1CCN(c2ccc(NC(=O)c3ccco3)cc2Cl)CC1	?	31.6µM*	?	-19.6%	?	-10.1%
SMILES	TGFb SMAD3 inh	ATXN2 expr inh	ATXN viability	HepG2 viability	Nrf2 inh	A549 tox
CC(=O)c1ccc(S(=O)(=O)N2CCN(C(=O)CN3C(=O)NC4(CCCC4)C3=O)CC2)cc1	0.0%	14.8%	?	5.3%	1.6%	-0.4%
Cc1ccc(Cn2c(=N)n(CC(O)COc3ccccc3)c3ccccc32)cc1 (stereo not drawn)	?	-23.9%	i	2.82µM*	-12.0%	0.4%
CCN(CC)S(=O)(=O)c1ccc(NC(=O)NCc2noc3ccc(C)cc23)cc1	?	?	?	-32.4%	18.4µM*	?
CCCC1=NN2C(=N)/C(=C\c3cc(C)n(-c4cccc(C)c4)c3C)C(=O)N=C2S1	-4.2%	8.6%	i	3.55µM*	3.4%	0.1%
Cc1ccc(Cl)cc1NC1=C/C(=N\S(=O)(=O)c2cccs2)c2ccccc2C1=O	3.98µM*	2.82µM*	11.2µM*	3.55µM*!	16.4µM*	?
CCn1c(CC(=O)Nc2cccc(OC)c2)nnc1SCC(=O)N1CCN(c2ccccc2)CC1	-25.1%	-17.2%	i	0.4%	?	-7.8%
C=CCNC(=S)N1CCC(C(=O)c2ccc(Cl)cc2)CC1	-27.2%	/	?	-26.7%	-29.6%	14.0%
COc1ccc(CC(N)c2csc(Nc3ccccn3)n2)cc1 (stereo not drawn)	?	?	?	-62.6%	/	/
CCOc1ccc(C(=O)N2CCC(c3nc4ccccc4o3)CC2)cc1	-0.2%	/	/	-18.7%	?	1.9%
CCOc1ccc(C(=O)c2cn(CC(=O)Nc3ccc(F)cc3)c3cc4c(cc3c2=O)OCCO4)cc1	?	-6.6%	i	-18.0%	1.3%	-6.5%
O=C(N/N=C/c1c[nH]c2ccccc12)c1cc(-c2ccc3ccccc3c2)n[nH]1	15.8µM*	27.1%	?	-38.7%	-2.2%	-0.6%
COCCCn1c(=O)c2sccc2n(Cc2ccc(C)cc2)c1=O	0.8%	-33.3%	i	12.6µM*	?	5.5%
CCCCCCCC/C=C\CCCCCCCC(=O)NCCc1ccc(O)c(O)c1	?	15.8µM*	25.1µM*	-44.3%	?	?
CS(=O)(=O)CCC(C(=O)Nc1ccc2c(c1)OCO2)N1Cc2ccccc2C1=O (stereo not drawn)	19.5%	17.4%	i	-25.9%	2.8%	-0.3%
Cc1cc(Cl)cc(C)c1OCCNCc1ccccc1	-18.0%	-23.0%	i	-43.5%	2.1%	1.3%
CCCCCCCCCCCCCCCCn1cc[n+](CC(C)=O)c1	20µM*	?	29.9µM*	-103.9%	?	-5.5%
